About 31,000 (8.9%) of roughly 350,000 compounds were called active. Entries that show only a call come without a potency. Another 15% or so got no clear call; they are omitted. For the sample, actives were picked, then their nearest neighbours and some compounds at random. A number with no mark means an inactive call. The call rests on the fitted dose curve; in most records, active means well fitted inhibition curve with a large enough effect; inconclusive means small, poorly fitted or top-dose-only effect; inactive means no such curve, though single readings can be large or run the other way.
Potency means the concentration at half of the fitted maximal effect.

For this experiment, the target named is Histone-lysine N-methyltransferase EHMT2 (Homo sapiens) (UniProt Q96KQ7). The experiment is described as follows: qHTS Assay for Inhibitors of Histone Lysine Methyltransferase G9a. Further: nearly all actives have a fitted effect of over 75% in size. Particulars: G9a H3K9 monomethylation, AlphaScreen, 2 h; series mostly up to 59 µM. Summed up: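 Using a bead-based AlphaScreen, monomethylated H3K9 product from 2 h room-temperature reactions (G9a 20 nM, peptide 500 nM, SAM 20 uM) was detected with 0.5 ug/mL rabbit anti-H3K9me1 antibody.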
Sequence of Histone-lysine N-methyltransferase EHMT2 (Homo sapiens) (Q96KQ7 913-1193 limits assumed): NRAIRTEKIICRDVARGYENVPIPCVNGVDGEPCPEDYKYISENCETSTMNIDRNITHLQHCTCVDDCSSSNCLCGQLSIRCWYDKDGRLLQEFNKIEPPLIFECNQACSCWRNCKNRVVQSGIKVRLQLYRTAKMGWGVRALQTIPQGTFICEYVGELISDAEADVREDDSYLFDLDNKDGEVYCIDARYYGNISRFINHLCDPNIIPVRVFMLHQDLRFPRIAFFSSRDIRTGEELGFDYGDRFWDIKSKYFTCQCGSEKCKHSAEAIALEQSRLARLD
Background: In qHTS, concentration-response curves come from the screen itself.
For `CCn1nc(C(=O)OCC(=O)N2c3ccccc3CC2C)c2ccccc2c1=O` (configuration not stated), the Potency entry was “inactive”.
The same measure, in the same setting: the result for `FC(F)(F)c1cc(Nc2nc3ccccc3c3nncn23)ccc1Cl` reads “inactive”; that for `Cc1c(Cl)cnc(NC(=O)COC(=O)c2ccc(S(=O)(=O)NCc3ccco3)cc2)c1Cl`, 44.7 µM (active); that for `COc1ccc(C2CC(=O)Nc3cc(C)c(C)cc32)c(OC)c1OC` (configuration not stated), “inactive”.
For the compound `Cc1ccc2oc(=O)c3cnn(CC(=O)NCc4ccccc4Cl)c3c2c1`, the Potency result is “inactive”.
On the same count and under the same terms, the same measure for `COc1ccc(/C=C/c2nc(C#N)c(NCc3ccc(F)cc3)o2)cc1OC`: “inactive”.
The same measure, in the same setting: the result for `CCCn1c(C)cc(/C=C(\C#N)C(=O)OCC(=O)N(C)c2c(N)n(Cc3ccccc3)c(=O)[nH]c2=O)c1C` reads “inactive”.
As for `CC(=O)NC1(c2cccc(F)c2)CCN(CC(=O)NC(C)C)CC1`, the activity, negative = inhibition is -5.2% [at 12.7 µM].
As for `CCOc1ccc(NC(=O)C2CCN(S(=O)(=O)c3cc(-c4noc(C)n4)ccc3C)CC2)cc1`, the Potency result was “inactive”.
Same read-out and setting: the same measure for `O=[N+]([O-])c1c(NCCO)cc(Sc2nc3ccccc3s2)c2nonc12`: 3.55 µM (active); for `CCN(CC)CCNc1ncnc2c1cnn2-c1cc(Cl)ccc1C`: “inactive”.
Same read-out and setting: the same measure for `O=C(CN1CCC(O)(c2ccccc2)CC1)Nc1ccc2c(c1)OCCO2`: “inactive”; for `COc1cc2c(cc1OC)C(COc1ccc(F)cc1)N(C(=O)c1ccccc1F)CC2` (configuration not stated): “inactive”.
Same read-out and setting: the result for `Cc1ccc(Cn2c(CNC(=O)Cc3cccc(C)c3)nc3cccnc32)cc1` reads “inactive”; that for `CCc1ccc2ncc3c(-c4ccc(C)cc4)nn(CC(=O)NCc4ccccc4)c3c2c1`, “inactive”; that for `COc1cc(C(=O)NCc2cc3cc(Cl)ccc3n2C)cc(OC)c1OC`, “inactive”.
Consider `CN1CCN(c2ccc(S(=O)(=O)Nc3ccccc3)cc2[N+](=O)[O-])CC1`, for which the Potency result is “inactive”.
Take `O=C(COc1cccc2ccccc12)Nc1cc(S(=O)(=O)N2CCOCC2)ccc1N1CCOCC1`: the Potency entry is “inactive”.
Still for that read-out and setting: the same measure for `COc1ccccc1CNS(=O)(=O)CC12CCC(CC1=O)C2(C)C` (configuration not stated): “inactive”; for `CC(=O)c1ccc(N2CCN(S(=O)(=O)c3ccc4c(c3)CC(=O)N4C)CC2)cc1`: “inactive”.
Still for that read-out and setting: the same measure for `CCc1c(C)sc(NC(=O)c2cccs2)c1C(N)=O`: 11.2 µM (active).
Regarding `Cc1ccc(C)c2[nH]c(=O)c(CCNC(=O)c3cccs3)cc12`, the Potency result is “inactive”.
Still for that read-out and setting: the result for `CC(C)C(=O)OCC(=O)Nc1ccc2c(c1)CCC2` reads “inactive”; that for `CCSc1nnc(NC(=O)c2cc(=O)c3cc(C)c(C)cc3o2)s1`, “inactive”.
On to `CCCCC(CC(C)O)c1n[nH]c(=S)n1-c1ccccc1` (configuration not stated), for which the Potency is 5.01 µM (active).
The same measure, in the same setting: the same measure for `COc1ccccc1OCCNc1cc(N2CCOCC2)ccc1[N+](=O)[O-]`: 39.8 µM (active); for `CCN(CC)c1ccc2cc(C(N)=O)/c(=N\NC(=O)c3ccncc3)oc2c1`: “inactive”.
Still for that read-out and setting: the same measure for `O=C(c1ccccc1)c1ccc(OCC(O)CN2CCCC2)cc1` (configuration not stated): “inactive”.
As for `Cc1cc(-c2cccs2)nc(-n2cccc2)n1`, the Potency entry was “inactive”.
The same measure, in the same setting: the result for `CC1CCCCC1NC(=O)CSc1nnc(-c2ccncc2)n1CCCN(C)C` (configuration not stated) reads 3.98 µM (active).
Consider `O=C(COc1ccccc1)Nc1ccc(C(=O)N2CCCC2)cc1`, for which the Potency entry is “inactive”.
Turning to `Cc1ccc(S(=O)(=O)N2CCCCC2)cc1C(=O)N(C)CC(=O)Nc1cccc(F)c1`, the Potency result was “inactive”.
On the same count and under the same terms, the same measure for `C[n+]1ccccc1C1CCCC/C1=N\Nc1ccc([N+](=O)[O-])cc1[N+](=O)[O-]` (configuration not stated): 2 µM (active); for `COc1cc2ccccc2cc1C(=O)Nc1ccncc1`: “inactive”.
As to `CC(=O)Nc1ccc(Nc2cc(C)nc(Nc3ccc(NC(C)=O)cc3)n2)cc1`, the activity, negative = inhibition was -6.09% [at 2.33 µM].
Still for that read-out and setting: the same measure for `O=Cc1cn(Cc2ccccc2)nc1-c1cccnc1`: -15.5% [at 102 µM].
Take `N#Cc1c(-c2ccccc2)cc(-c2ccccc2)nc1SCC(=O)O`: the Potency was 11.2 µM (active).
Regarding `CCn1c(CN2CCC(C)CC2)nc2cc(NC(=O)c3ccccc3[N+](=O)[O-])ccc21`, the Potency result was “inactive”.
On to `Cc1nc2nc(SCC(=O)Nc3cccc(F)c3)[nH]c2cc1Br`, for which the activity, negative = inhibition is -6.53% [at 102 µM].
Still for that read-out and setting: the result for `COc1ccc(CSc2nnnn2-c2ccc(C(=O)O)cc2)cc1` reads 17.8% [at 102 µM].
For the compound `CN(C)CCOCCOc1ccc(Cl)c2ccccc12`, the Potency is 14.1 µM (active).
Consider `Cc1ccc(C2=NN(C(=O)COc3ncnc4ccccc34)C(c3ccco3)C2)cc1` (configuration not stated), for which the Potency result is “inactive”.
As for `CCOC(=O)c1cccc(NS(=O)(=O)c2cn(C)c(C)n2)c1`, the Potency result was “inactive”.
Same read-out and setting: the same measure for `Cc1ccc2c(c1)C1CN(C)CCC1N2S(=O)(=O)c1ccc(Oc2ccc([N+](=O)[O-])cc2)cc1` (configuration not stated): 35.5 µM (active); for `O=C(Nc1cc(C(F)(F)F)ccc1Cl)c1cc2nc(-c3ccc4c(c3)OCO4)cc(C(F)(F)F)n2n1`: “inactive”.
Consider `CCOc1ccc(C(=O)NCCCN2CCCC2=O)cc1`, for which the Potency entry was “inactive”.
As to `CC(Oc1ccccc1)C(=O)Nc1oc(-c2ccco2)c(-c2ccco2)c1C#N` (configuration not stated), the Potency was 28.2 µM (active).
`O=C(CSc1nncs1)NC1CCCc2ccccc21` (configuration not stated): the activity, negative = inhibition was 3.13% [at 102 µM].
Regarding `Cc1ccc(C)c(Cn2c(CCCNC(=O)C3CCCCC3)nc3ccccc32)c1`, the Potency entry was “inactive”.
For the compound `Cc1cc(C)c(OCCN2CC(C)OC(C)C2)c(Br)c1` (configuration not stated), the Potency is 8.91 µM (active).
The same measure, in the same setting: the same measure for `CCc1cccc(CC)c1NC(=O)Cn1c(=O)c(-c2cc(C)ccc2NC(C)=O)nc2ccccc21`: “inactive”.
The same measure, in the same setting: the same measure for `O=C(CSc1cccc[n+]1[O-])c1ccc(-c2ccccc2)cc1`: 3.55 µM (active); for `COC(=O)c1ccc(COC(=O)c2cnc(Cl)c(Cl)c2)cc1`: “inactive”; for `O=C(CN1C(=O)NC2(CCCCC2)C1=O)NCCc1c[nH]c2ccccc12`: “inactive”.
With `COc1ccc(CCNC(=O)COc2ccc3c(c2)OCO3)cc1`, the activity, negative = inhibition is 13.4% [at 2.33 µM].
Turning to `CN1CCN(c2oc(-c3ccc(COc4ccc(Cl)cc4)o3)nc2C#N)CC1`, the Potency is 11.2 µM (active).
Consider `CCOc1ccc(-c2n[nH]c3c2C(c2ccccc2OC)N(c2ccc(Br)cc2)C3=O)cc1` (configuration not stated), for which the Potency result was “inactive”.
With `O=C(NCc1ccc(Cl)cc1)c1cc(=O)nc2sc(-c3ccccc3)nn12`, the Potency entry was “inactive”.
As to `COc1ccc(OCCCC(=O)OC(C)C(=O)Nc2ccccc2[N+](=O)[O-])cc1` (configuration not stated), the activity, negative = inhibition was -1.74% [at 2.33 µM].
`COc1ccccc1C(=O)N1CCN=C1SCc1cccnc1`: the activity, negative = inhibition was 4.75% [at 12.7 µM].
Take `CCCCN(C(=O)c1ccc2ccccc2c1)c1c(N)n(CCCC)c(=O)[nH]c1=O`: the Potency entry was “inactive”.
On the same count and under the same terms, the result for `Clc1ccc(CSc2nnc(/C=C/c3ccccc3)o2)c(Cl)c1` reads “inactive”; that for `COc1ccc(C(=O)NC2CC2)cc1OC1CCN(Cc2ccc(SC)cc2)CC1`, “inactive”.
In the case of `COc1ccccc1NC(=O)CC(NCCN(C)C)C(=O)O` (configuration not stated), the Potency entry was “inactive”.
Still for that read-out and setting: the result for `COc1cc(SC)ccc1C(=O)N(Cc1ccccc1)c1ccccc1` reads “inactive”.
On the same count and under the same terms, the same measure for `Cc1nn(-c2ccccc2)c(C)c1NC(=O)COC(=O)c1cc(Cl)ccc1O`: “inactive”; for `CCC1(c2ccccc2)NC(=O)N(CC(=O)c2ccc3c(c2)OCO3)C1=O` (configuration not stated): “inactive”.
Consider `CC(=O)c1ccc(OCCN2CCOCC2)cc1`, for which the Potency was 25.1 µM (active).
On the same count and under the same terms, the result for `Cc1cc(C(=O)COc2ccccc2[N+](=O)[O-])c(C)n1-c1cccc(S(=O)(=O)N2CCOCC2)c1` reads “inactive”; that for `CCCn1c(NCc2ccccc2F)nc2ccccc21`, “inactive”.
Still for that read-out and setting: the result for `Cn1c(SCC(=O)N2CCOCC2)nnc1-c1ccc2ncccc2c1` reads “inactive”.
On the same count and under the same terms, the same measure for `O=C(Nc1n[nH]c(C(F)(F)F)n1)c1cccs1`: “inactive”; for `Cc1ccc(NC(=O)CSc2nc3c([nH]c4ccccc43)c(=O)n2-c2ccccc2)cc1Cl`: “inactive”; for `O=C(Nc1ccccc1C(=O)N1CCCCC1)c1ccco1`: “inactive”.
As to `N#Cc1cccc(OC(=O)c2ccc3c(=O)n4c(nc3c2)CCC4)c1`, the activity, negative = inhibition is -1.34% [at 0.501 µM].
Turning to `CC(C)(C)N1C(=O)[C@H]2[C@@H](c3ccc(Br)cc3)N3C(=O)N(c4cccc(Cl)c4)C(=O)[C@@]3(C)[C@H]2C1=O`, the activity, negative = inhibition is -8.49% [at 2.33 µM].
Consider `Cc1cccc(CSc2nnc(C)c(=O)n2N)c1`, for which the Potency result is “inactive”.
With `CCOC(=O)c1ccc(NC(=O)Cn2c(=O)n(-c3ccc(C)cc3)c(=O)c3c2cnn3C)cc1`, the Potency result is “inactive”.
Still for that read-out and setting: the result for `CC1CCCCC1NC(=O)CSc1nnc(N)s1` (configuration not stated) reads “inactive”; that for `Cc1ccc(S(=O)(=O)N2CCN(C(=O)CSc3cc(C)ccc3C)CC2)c(C)c1`, “inactive”.
As to `CCCCCc1c(C)nc(N2CCN(Cc3ccc4c(c3)OCO4)CC2)[nH]c1=O`, the Potency result was “inactive”.
Turning to `COc1ccc(-c2c3c(=O)n(C)c(=O)n(C)c3c3c(C)nc4ccccc4n23)cc1`, the Potency entry is “inactive”.
Take `O=C(COc1ccccc1[N+](=O)[O-])N/N=C/c1ccc[nH]1`: the activity, negative = inhibition is -11.5% [at 102 µM].
Regarding `CCOc1ccc(S(=O)(=O)NCCSc2ccccc2)cc1`, the Potency result is “inactive”.
On the same count and under the same terms, the result for `COc1ccc(CNC(=O)CS(=O)Cc2nc(-c3cccc(C)c3)oc2C)cc1` (configuration not stated) reads “inactive”; that for `COc1cc(NC(=O)NCC2CCN(Cc3ccc(C)cc3)CC2)cc(OC)c1OC`, “inactive”.
Still for that read-out and setting: the same measure for `COc1ccc(OC)c(NC(=O)C2CCN(S(=O)(=O)c3ccc(C)cc3)CC2)c1`: “inactive”.
On the same count and under the same terms, the result for `CCOC(=O)c1ccc2c(c1)N(Cc1cccc(OC)c1)C(=O)c1ccccc1S2(=O)=O` reads “inactive”; that for `CCN(c1ccc(NC(=O)COC(=O)CCc2nc3ccccc3n2-c2ccccc2)cc1)C(C)C`, 15.8 µM (active).
In the case of `COc1ccc(-c2noc(CSc3nc4ccc(C)cc4[nH]3)n2)cc1`, the Potency result is “inactive”.
As to `COc1ccc(C2(C)NC(=O)N(CC(=O)c3ccc4c(c3)OCO4)C2=O)cc1` (configuration not stated), the Potency entry was “inactive”.
Regarding `CC1=C(C)CC2C(=O)N(c3cccc4ccccc34)C(=O)C2C1` (configuration not stated), the Potency was 7.94 µM (active).
As to `COc1ccc(CC(NC(C)=O)C(=O)NC2CCN(C(=O)c3ccc(Cl)cc3)CC2)cc1` (configuration not stated), the activity, negative = inhibition is -11.3% [at 102 µM].
Consider `CCSc1nc(O)c(C(c2cccc(OC)c2)c2c(O)nc(SCC)[nH]c2=O)c(=O)[nH]1`, for which the Potency is 70.8 µM (active).
Turning to `C=C(C)CNc1cc(S(=O)(=O)N2CCOCC2)ccc1Oc1ccccc1`, the activity, negative = inhibition is 21.5% [at 12.7 µM].
Regarding `C/C(Cn1nnc2ccccc21)=N\OC(=O)c1cc(F)c(F)cc1Cl`, the activity, negative = inhibition was 4.86% [at 102 µM].
On to `O=C(NC1CCCCC1)C1c2ccccc2C(=O)N1Cc1ccco1` (configuration not stated), for which the activity, negative = inhibition is -38.1% [at 102 µM].
Regarding `COc1ccc(N2CCN(c3ccc([N+](=O)[O-])nc3)CC2)cc1`, the Potency entry is “inactive”.
Still for that read-out and setting: the result for `Cc1n[nH]c(=S)n1/N=C/c1ccc(Br)o1` reads 3.16 µM (active); that for `O=C(Oc1ccc(C(=S)N2CCOCC2)cc1)c1ccc(F)cc1`, 35.5 µM (active).
The same measure, in the same setting: the same measure for `COc1ccccc1CCC(=O)OCC(=O)N1CCN(S(=O)(=O)c2ccc(C)cc2C)CC1`: “inactive”; for `CC(C)(C)C1C/C(=C/c2ccco2)C(=O)/C(=C/c2ccco2)C1` (configuration not stated): 39.8 µM (active).

The record behind these values is PubChem BioAssay AID504332 (National Center for Advancing Translational Sciences (NCATS), 2011).
